Laboratory results taken from ChEMBL document CHEMBL3433997, “St. Jude Leishmania screening dataset” (2016).

Each compound was assayed against Hexose transporter 1 (Plasmodium falciparum) (UniProt O97467) (assay: ST_JUDE_LEISH: Cytotoxicity at 2uM final concentration against transgenic Leishmania Mexicana promastigotes LmPfHT that are glucose transport deficient and complemented with the Plasmodium falciparum hexose transporter. Activity is measured by DNA content using SYBR green in vitro).
Assay type: functional

How did the inhibition turn out when N=c1n(Cc2ccccc2)c2ccccc2n1CC(O)c1ccc(Cl)cc1 (stereo not given) was run?
The inhibition was 2.09%.

With COc1cc(/C=C/C(=O)NC2CCC(N3CCC(c4ccccc4C)CC3)CC2)cc(OC)c1 (stereo not given) as the compound, how does the inhibition read?
The inhibition was -0.16%.

For CC(O)C1CCCCN1C(=O)c1ccc(-c2ccc(-c3nc4cc(F)ccc4[nH]3)cc2)cc1 (stereo not given), which inhibition is on record?
Its inhibition is 3.23%.

How did the inhibition turn out when O=C(NCCCCN1CCC(c2ccc(C(F)(F)F)cc2C(F)(F)F)CC1)c1ccc(NC(=O)c2ccc(Cl)cc2)cc1 was run?
The inhibition was 3.98%.

With N=C(N)NN=CC(=O)Nc1ccc(C(F)(F)F)cc1 as the compound, how does the inhibition read?
The inhibition was -0.97%.

CC(=O)c1cccc(NC(=O)NC2CCN(c3ccnc(Nc4ccc(F)cc4)n3)C2)c1 (stereo not given) was tested. Which inhibition did it give?
The inhibition was -0.93%.

Which inhibition does the source give for O=C(Nc1cc(Cl)ccc1-n1cncn1)C1(c2ccccc2)CC1 here?
The inhibition was 6.43%.

How did the inhibition turn out when OC(CNc1ccnc(Nc2cccc(OCCCN3CCOCC3)c2)n1)c1ccccc1 (stereo not given) was run?
Its inhibition is 0.43%.

How did the inhibition turn out when NC1CCCN(Cc2cccc(-c3ccc(-c4nc5ccccc5[nH]4)cc3)c2)C1 (stereo not given) was run?
The inhibition was 5.94%.

How did the inhibition turn out when O=C(CCN1CCCCC1)Nc1ccc(Nc2nccc(NCC(O)c3ccccc3)n2)cc1 (stereo not given) was run?
The inhibition was -1.09%.

For C=CCOC(=O)N1CCC(CNCc2cccc(-c3ccc(-c4nc5cccc(C)c5[nH]4)s3)c2)C1 (stereo not given), which inhibition is on record?
Its inhibition is -0.37%.

How did the inhibition turn out when COc1cccc2cc(C(=O)N[C@@H](CC(C)C)C(=O)N[C@H](/C=N/NC(=O)OC(C)(C)C)CC(=O)OC(C)(C)C)oc12 was run?
Its inhibition is 6.98%.

For c1ccc(Oc2ccc(Nc3ccnc(Nc4cccc(CNCCCN5CCOCC5)c4)n3)cc2)cc1, which inhibition is on record?
The inhibition was -2.31%.

With Cc1ccc2nc(N/C(N)=N/C(=O)NC3CCCCC3)nc(C)c2c1 as the compound, how does the inhibition read?
The inhibition was 4.89%.

With CS(=O)(=O)Cc1ccc(Nc2nccc(-c3c(-c4cccc(NC(=O)C5CCCCC5)c4)nn4ncccc34)n2)cc1 as the compound, how does the inhibition read?
The inhibition was 5.62%.

With O=C(/C=C/c1ccc(Cl)cc1)NCCCCCN1CCC(c2c[nH]c3ccccc23)CC1 as the compound, how does the inhibition read?
Its inhibition is 3.59%.

How did the inhibition turn out when CN(C)c1ccc(-c2csc(C(=O)NC3CCN(Cc4ccc(C(C)(C)C)cc4)C3)c2)cc1 (stereo not given) was run?
Its inhibition is 5.58%.

Which inhibition does the source give for CCCC[C@@H](C(=O)NCCc1ccc(Cl)cc1)N1C(=O)CCC1C(=O)Nc1ccc(Cl)c(Cl)c1 (stereo not given in full) here?
The inhibition was 2.4%.

Which inhibition does the source give for COc1ccc(Nc2ncc3c(-c4cccc(NC(=O)c5ccc(N)cc5)c4)c[nH]c3n2)cc1OC here?
Its inhibition is 8.84%.

Which inhibition does the source give for CCCN(CCC)CCCN(CCCN(CCC)CCC)c1cc(C)nc(Nc2ccc3cc(Br)ccc3c2)n1 here?
Its inhibition is 35.1%.

For COc1cc2nc(NCCc3ccccc3)nc(NC(C)c3ccccc3)c2cc1OC (stereo not given), which inhibition is on record?
Its inhibition is 6.76%.

Which inhibition does the source give for CCCCn1c(-c2ccco2)nc2c(c(=O)c3ccccc3n2C)c1=O here?
Its inhibition is 5.89%.

With CC(C)c1ccc(CN2CCCCC(NC(=O)c3cc(-c4ccccc4F)cs3)C2)cc1 (stereo not given) as the compound, how does the inhibition read?
Its inhibition is 8.1%.

For O=C(NCc1ccco1)c1ccc(CN2CCN(C(c3ccccc3)c3ccccc3)CC2)cc1, which inhibition is on record?
Its inhibition is 6.41%.

COc1cccc(C(=O)Nc2ccc(Nc3nc(C)cc(N4CCCCC4)n3)cc2)c1OC was tested. Which inhibition did it give?
The inhibition was 2.75%.

How did the inhibition turn out when C[C@H](Cc1ccc(C[C@@H](C)NCC(O)c2cc(Cl)c(N)c(Cl)c2)cc1)NCC(O)c1cc(Cl)c(N)c(Cl)c1 (stereo not given in full) was run?
Its inhibition is 0.31%.

Which inhibition does the source give for COc1ccc(C(C(=O)NC2CCN(C[C@H](O)c3ccnc4ccc(OC)cc34)CC2)N2CCN(Cc3ccccc3)CC2)cc1 (stereo not given in full) here?
Its inhibition is 0.74%.

CCCCN(CCCC)CCNC(=O)c1ccc(-c2nc3cc(Cl)ccc3[nH]2)c(OCC)c1 was tested. Which inhibition did it give?
Its inhibition is 2.11%.

CC(C)Cc1c(O)nc(SCCN2CCOCC2)[nH]c1=O was tested. Which inhibition did it give?
The inhibition was 1.54%.

For Cc1cc(N/N=C/c2cccc([N+](=O)[O-])c2)c2ccc(F)cc2n1, which inhibition is on record?
Its inhibition is 2.8%.

With O=C(/C=C/c1ccccc1)N1CCOC(CCN2CCC(c3ccccc3)CC2)(c2ccc(Cl)c(Cl)c2)C1 (stereo not given) as the compound, how does the inhibition read?
Its inhibition is 7.51%.

How did the inhibition turn out when COC1CCC(C(=O)Nc2ccc(-c3cccc(-c4nc5cccc(C)c5[nH]4)c3)cc2)CC1 (stereo not given) was run?
Its inhibition is 4.3%.

For CC(C)C[C@@H](/C=N/NC(N)=O)NC(=O)[C@H](CC(C)C)NC(=O)[C@H](CC(C)C)NC(=O)OCc1ccccc1, which inhibition is on record?
Its inhibition is 6.9%.

For CN(C)CCOc1cc(NC(=O)Nc2ccc(-c3ccncc3)c(Cl)c2)ccc1I, which inhibition is on record?
The inhibition was 1.09%.

With CNCCNc1nccc(N2CCc3ncnc(Nc4ccc(OCc5cccc(F)c5)c(Cl)c4)c3C2)n1 as the compound, how does the inhibition read?
The inhibition was 5%.

How did the inhibition turn out when C=CCCCNCC(NCCCNc1cc(=O)c2ccccc2[nH]1)c1cc(Br)cc(Br)c1 (stereo not given) was run?
Its inhibition is -0.98%.

For Cc1nc(-c2ccc(-c3ccc(C(=O)Nc4ccc(I)c(OCC5CCCN5C)c4)cc3)c(C)c2)no1 (stereo not given), which inhibition is on record?
The inhibition was 7.75%.

With COc1cccc(CNC[C@@H](O)[C@H](Cc2ccccc2)NC(=O)c2cc3c4c(c2)c(C(C)C)cn4CCS(=O)(=O)N3C)c1 as the compound, how does the inhibition read?
Its inhibition is 8.07%.

Cc1cccc(OC2CCN(c3ncc(C(=O)NCCCN4CCCC4=O)cc3Cl)CC2)c1 was tested. Which inhibition did it give?
The inhibition was 2.47%.

How did the inhibition turn out when CCN(CC)CCCNc1nccc(N2CCc3ncnc(Nc4ccc(OCc5cccc(F)c5)c(Cl)c4)c3C2)n1 was run?
Its inhibition is 9.1%.
